C2C12 statin – suppression of simvastatin myotoxicity; C2C12 myotubes + simvastatin, ATP luminescence, 48 h; scaled: DMSO 0, geranylgeraniol control 100; rescue of ATP level, % at 7.49 µM; 0.78% of 330,000 active;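 active = mean ATP rescue above about 67%, or every replicate alone reaching that limit, limit read from the data, passing the limit was not always enough; inconclusive = no clear call, values can overlap the other calls; inactive = mean under the limit and some replicate under it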;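 also: myotubes were challenged with 10 µM simvastatin during compound exposure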
PglD inh – inhibitors of Campylobacter jejuni PglD acetyltransferase; purified PglD enzyme, DTNB colorimetric CoA detection; inhibition, % at 12.5 µM; 0.098% of 360,000 active; AID 602405; in the data active = inhibition above about 16%, passing the limit was not always enough; inconclusive = no clear call, values can overlap the other calls
NSD2 HMT inh – inhibitors of human histone methyltransferase NSD2. NSD2 peptide methylation, AlphaScreen, 120 min. 0.54% of 310,000 active. inhibition, % at 12.5 µM. O96028; in the data active = inhibition above about 50%
miR-122 sensor – inhibitors of miR-122 in Huh7 cells; Huh7 miR-122 Renilla luciferase sensor, 48 h; neutral wells = 0, positive control = 100; activation (reporter increase), % at 12.5 µM; 0.3% of 340,000 active; AID 602342;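 active = mean replicate activation score at least 90 and every replicate individually at or above 90; inconclusive = only one of the two criteria met; inactive = neither criterion met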;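 also: higher luciferase means less miR-122 activity so hits act as miR-122 inhibitors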
Of the large screens only hits and unclear results are named; the others gave an inactive call; [ ] = dose if it differs, or a comment. In the library only some 1.2% were active in any assay of this set; here they are far more common.

Cc1ccc(S(=O)(=O)N2CCN(C(=O)c3cccs3)CC2)cc1C	C2C12 statin 118
COc1ccc(NC(=O)c2ccc(F)cc2)cc1S(=O)(=O)Nc1cc(C)ccc1Br	none (no result: C2C12 statin, PglD inh, miR-122 sensor)
Cc1ccc(S(=O)(=O)N(C)C[C@@H]2Oc3c(NC(=O)Nc4ccccc4)cccc3C(=O)N([C@H](C)CO)C[C@@H]2C)cc1	none (no result: NSD2 HMT inh)
Cc1c(NC(=O)C(C#N)=C2CCCCC2)c(=O)n(-c2ccccc2)n1C	C2C12 statin 106
O=C(c1cccc(Cl)c1)c1nn(-c2ccccc2)c(=O)cc1C(F)(F)F	C2C12 statin 105
C[C@@H]1CN([C@H](C)CO)C(=O)c2cccc(NC(=O)Nc3ccc(F)cc3)c2O[C@H]1CN(C)Cc1ccc(C(F)(F)F)cc1	miR-122 sensor 165[16.7 µM] (no result: NSD2 HMT inh)
CN1C(=O)CC(N2CCN(c3ccccc3)CC2)C1=O (configuration not stated)	C2C12 statin 137.9
COc1ccc(NS(=O)(=O)c2cc(NC(=O)c3ccc(F)cc3)ccc2OC)cc1	miR-122 sensor 108.4
Cn1cnc(S(=O)(=O)Nc2ccccc2N2CCOCC2)c1	none (no result: C2C12 statin)
CC(C)CCC(CCNCc1ccccn1)c1ccc2c(c1)OCO2 (configuration not stated)	none
Cc1ccc(S(=O)(=O)N(C)C[C@@H]2Oc3c(NC(=O)c4nc5ccccc5s4)cccc3C(=O)N([C@@H](C)CO)C[C@H]2C)cc1	none (no result: NSD2 HMT inh)
O=C(NCc1ccco1)c1ccc2c(=O)n(CC3CCCO3)c(=S)[nH]c2c1 (configuration not stated)	C2C12 statin 91
C[C@H]1CN([C@@H](C)CO)C(=O)c2cccc(NS(=O)(=O)c3cn(C)cn3)c2O[C@H]1CN(C)Cc1ccc(Oc2ccccc2)cc1	none (no result: NSD2 HMT inh)
COC(=O)N1C(=O)[C@@](c2ccsc2)(C(C)C)N1C(=O)OC	none (no result: C2C12 statin, PglD inh, miR-122 sensor)
O=C(N[C@@H]1CC[C@@H](CC(=O)N2CCCCC2)O[C@@H]1CO)c1cccc(F)c1	none (no result: NSD2 HMT inh, miR-122 sensor)
C[C@H](CO)N1C[C@H](C)[C@@H](CN(C)CC2CCOCC2)Oc2cc(C#CC3CC3)ccc2S1(=O)=O	none (no result: NSD2 HMT inh)
COc1ccc2[nH]c3c(NCCN(C(C)C)C(C)C)ncnc3c2c1	none
[O-]/C(=C(\C(=S)NCc1ccccc1)[n+]1ccccc1)c1ccc(Cl)s1	miR-122 sensor 173
C[C@H]1CN([C@@H](C)CO)S(=O)(=O)c2ccc(C#Cc3ccccc3)cc2O[C@H]1CN(C)S(C)(=O)=O	none (no result: NSD2 HMT inh)
Cc1ccc(-c2nn(Cc3ccccc3)cc2C(=O)N2CCN(c3ccccn3)CC2)cc1	miR-122 sensor 107
COc1ccc(-c2cnc3c(c2)C(=O)N([C@H](C)CO)C[C@H](C)[C@H](CN(C)Cc2cccc(C)c2)O3)cc1	none (no result: PglD inh, NSD2 HMT inh)
COc1ccc(CNC(=O)C[C@H]2CC[C@@H](NC(=O)CN(C)C)[C@H](CO)O2)cc1	none (no result: NSD2 HMT inh, miR-122 sensor)
C[C@@H]1CN([C@H](C)CO)C(=O)Cc2cc(NC(=O)Cc3cn(C)c4ccccc34)ccc2O[C@H]1CN(C)Cc1ccc2c(c1)OCO2	C2C12 statin 79 (no result: NSD2 HMT inh)
C[C@@H]1CN([C@H](C)CO)C(=O)c2cc(C#C[C@@H](C)O)cnc2O[C@H]1CN(C)CC1CCCCC1	none (no result: NSD2 HMT inh)
O=C(NC1CCN(C(=O)NCc2ccccc2)CC1)c1ccco1	C2C12 statin 101
C[C@@H]1CN([C@H](C)CO)C(=O)c2cccc(NC(=O)c3ccc(-c4nccs4)cc3)c2O[C@@H]1CN(C)C(=O)Nc1cccc2ccccc12	C2C12 statin 80 (no result: NSD2 HMT inh)
COc1ccc(CN(C)C[C@@H]2Oc3ccc(NC(=O)NC(C)C)cc3CC(=O)N([C@H](C)CO)C[C@@H]2C)cc1	none (no result: NSD2 HMT inh)
CCCNC(=O)N(C)C[C@@H]1Oc2cc(C3=CCCCC3)ccc2S(=O)(=O)N([C@@H](C)CO)C[C@@H]1C	C2C12 statin 94.8 (no result: NSD2 HMT inh)
CCOc1ccc2nc(N3CCCC(C(=O)N4CCN(CC)CC4)C3)sc2c1 (configuration not stated)	C2C12 statin 116 (no result: NSD2 HMT inh)
CCC(C)CCN1C(N(C)C)=NC[C@@H]1C (some centres not stated)	C2C12 statin 149 (no result: NSD2 HMT inh)
C[C@H](CO)N1C[C@H](C)[C@H](CN(C)C(=O)Nc2ccc(C(F)(F)F)cc2)Oc2c(NC(=O)Nc3ccc4c(c3)OCO4)cccc2C1=O	none (no result: C2C12 statin, NSD2 HMT inh)
N#Cc1ccccc1CSc1nc(N2CCCCC2)nc(N2CCCCC2)n1	C2C12 statin 117 (no result: NSD2 HMT inh)

Screens as filed in PubChem.
